An excerpt weighted towards active compounds, which were near 2.3% of everything screened.
MITF TRPM1 inh: inhibitors of MITF-driven TRPM1 promoter in melanoma cells; SK-MEL-5 TRPM1 promoter luciferase, 24 h; inhibition, % at 12.5 µM; 0.83% of 330,000 active; AID 488899;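 active = mean inhibition across replicates of 60% or more, whatever share of single replicates reaches that level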
697 NFkB inh: inhibitors of the PMA/ionomycin-induced NF-kB reporter in 697 B cells; 697 B-cell NF-kB luciferase reporter, 16 h; inhibition, % at 4 µM; 0.33% of 330,000 active; AID 435022; in the data active = inhibition above about 35%
Gli-Sufu antag: Gli-Sufu pathway antagonism; Sufu-KO-LIGHT fibroblasts, Gli luciferase reporter luminescence; 0.74% of 340,000 active; AID 588413; inhibition, % at 5 µM;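 active = inhibition above about 55%, limit read from the data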;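 note: 0% = DMSO-treated cells and 100% = wells with medium but no cells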
Jurkat NFkB inh: inhibitors of the PMA/ionomycin-induced NF-kB reporter in Jurkat cells; PMA/ionomycin-induced NF-kB luciferase reporter, luminescence; inhibition, % at 4 µM; 0.53% of 330,000 active; in the data active = inhibition above about 50%
EBV LMP1 NFkB: reduces LMP1-driven NF-kappaB luciferase signal. LMP1-induced NF-kappaB luciferase reporter cells, luminescence. inhibition, % at 12.5 µM. 0.69% of 350,000 active. AID 504558; in the data active = inhibition above about 41%;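 note: 0% = neutral control wells and 100% = reference inhibitor control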
Shn3 inh set2: inhibitors of Schnurri-3 3'UTR reporter in osteoblasts. Clone20 osteoblast Shn3 3'UTR firefly luciferase, 24 h. inhibition, % at 12.5 µM. 0.52% of 360,000 active. AID 588674;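 active = mean inhibition of at least 75% with every replicate also reaching 75%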;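 note: 0% = median of neutral control wells and 100% = pilot-screen positive control compound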
Gli antag conf: Gli-SUFU antagonism confirmation, single concentration; 40% of 2,500 active; shares compounds with Gli-Sufu antag; inhibition, % at 5 µM; Sufu-KO-LIGHT cells, Gli luciferase reporter, luminescence;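 active = mean inhibition at 5 µM reaching about 45%, limit read from the data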;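 note: plate controls were DMSO-treated cells for no effect and wells lacking cells for full effect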
SufuKO cytotox: cytotoxic in Gli-SUFU antagonist counter-screen; shares compounds with Gli-Sufu antag; Sufu-KO-LIGHT cells cytotoxicity, ATP luminescence; cytotoxicity, % at 5 µM; 32% of 2,500 active;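 active = mean cytotoxicity at 5 µM above about 25%, limit read from the data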;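 note: cells exposed to compound overnight for roughly 16 to 18 hours; plate controls were DMSO wells with cells for no effect and medium without cells for full effect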
Wnt3a cs: inhibits Wnt3a reporter, counter-screen for Gli-SUFU antagonists. shares compounds with Gli-Sufu antag. 20% of 2,500 active. Wnt-LIGHT cells, Wnt3a-driven luciferase reporter, luminescence. inhibition, % at 6.25 µM;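 active = mean inhibition above about 25%, limit read from the data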
* = called active by the depositor; x = no result shown.

SMILES	MITF TRPM1 inh	697 NFkB inh	Gli-Sufu antag	Jurkat NFkB inh	EBV LMP1 NFkB	Shn3 inh set2	Gli antag conf	SufuKO cytotox	Wnt3a cs
O=C(Nc1ccc(N2CCOCC2)c(S(=O)(=O)Nc2ccccc2Cl)c1)c1ccc(F)cc1	2.2	-57.7	-11.3	8.9	3.9	13.6	x	x	x
CCOc1ccc(NCC(=O)c2ccc(C)cc2)cc1	8.8	2.0	60.9*	3.2	-7.9	26.9	-4.7	20.9	-77.2
COc1ccc(C)cc1S(=O)(=O)N1CCN(C(=O)c2ncoc2-c2cccc(F)c2)CC1	13.6	-11.6	-5.3	-3.6	-6.6	6.5	x	x	x
O=C(NCc1ccc2c(c1)OCO2)c1nc(Cn2cc([N+](=O)[O-])cn2)no1	2.7	9.5	53.7	7.8	0.9	-8.7	11.2	-10.1	-2.6
CCC1(C)CC(c2csc(N)n2)CCO1 (stereo not drawn)	-2.2	9.1	1.7	1.2	-1.7	-9.7	x	x	x
Cc1cc2cc(CNC(=O)C3CCCC3)ccc2n1C	x	-19.6	7.4	-1.5	-3.6	-4.8	x	x	x
CC(=O)Nc1ccc2c(c1)Cc1c-2cc(Cl)c(NC(C)=O)c1Cl	-18.6	x	-2.2	x	3.0	-10.8	x	x	x
Cc1ccccc1CS(=O)(=O)Cc1ccc(C(=O)NCc2ccco2)o1	2.2	-5.1	50.8	-5.9	-9.0	7.2	12.0	5.4	-23.9
O=C(CCS(=O)(=O)c1ccccc1)Nc1cccc(-c2nc3ccccc3s2)c1	28.2	-52.2	-49.8	17.4	-87.8	-18.6	x	x	x
CS(=O)(=O)c1ccc(C(=O)OCC(=O)NC(=O)C2CCCCC2)cc1[N+](=O)[O-]	66.5*	2.8	65.1*	-3.4	-2.6	36.7	14.2	3.1	8.6
Cc1nn(CC(=O)NC(C)CCc2ccccc2)c(=O)c2nn(-c3ccccc3)c(C)c12 (stereo not drawn)	14.2	-14.6	52.3	3.5	-4.2	29.7	16.3	-2.8	-15.6
COC(=O)CNC(=O)C(C)NC(=O)OCc1ccccc1 (stereo not drawn)	5.1	-5.2	98.7*	8.7	-15.6	16.4	33.7	3.7	-2.1
N/C(=N/O)c1ccccc1N1CCC(Cc2ccccc2)CC1	6.9	21.3	78.0*	-2.5	9.6	23.9	74.4*	36.5*	-24.7
O=C(Cc1c[nH]c2ccccc12)Nc1nnc(C2CC2)s1	5.4	-127.4	4.9	-33.2	22.9	-7.8	x	x	x
COc1ccc(-c2csc(N(Cc3ccccc3)C(=O)COc3ccc(Cl)cc3)n2)cc1	2.4	-7.3	-0.6	-15.0	-3.7	-6.3	x	x	x
CSc1ccccc1NC(=O)CN(C1CCCCC1)S(C)(=O)=O	1.5	-12.7	-0.5	-9.6	-6.6	12.7	x	x	x
COc1ccc(O)c(C(=O)c2cnc3c(c2)c(=O)[nH]c(=O)n3C)c1	3.9	16.0	56.6*	-4.6	-1.3	-2.0	27.5	6.6	33.2*
CC(=O)Nc1cccc(C(=O)OCc2ccc([N+](=O)[O-])cc2)c1	-3.9	10.7	62.9*	2.9	-6.4	-0.1	19.9	19.2	-69.8
COc1ccc(-c2c[n+](CC(=O)OC3CC(C)CCC3C(C)C)c3n2CCC3)cc1 (stereo not drawn)	86.2*	5.5	89.8*	16.1	4.4	82.1	89.5*	26.0*	19.9
COc1ccc(C(=O)NNC(=O)c2ccc3ccccc3c2)cc1	3.2	x	6.9	x	4.6	0.2	x	x	x
C/C(=N\NC(=O)C(=O)Nc1ccc(C)c(Cl)c1)c1ccncc1	-12.1	24.8	62.0*	9.8	3.6	80.8	62.1*	32.2*	24.3
CCOc1ccc(N(CC(=O)Nc2ccc(C)cc2)S(=O)(=O)c2c(C)noc2C)cc1	-2.5	12.3	7.8	15.5	8.3	17.6	x	x	x
O=C(c1cc(-c2ccc(Cl)cc2Cl)on1)N1CCCC1	-6.8	-190.8	-9.7	-137.1	5.0	0.6	x	x	x

High-throughput results deposited in PubChem BioAssay by several laboratories.
